# The source made the active and inactive calls.
# Tests used:
# [1] = small molecules captured by biotinylated probe aFSTL3 – biochemical, small-molecule microarray, fluorescence 635/667, stem cell growth factor project, primary screen (AID 1064); conditions: higher = more signal;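 note: measures binding of the biotinylated anti-FSTL3 antibody to printed compounds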
# [2] = binders from COS7 lysate, DM2A8 probe, primary screen, torsin A project, cell lysate, small-molecule microarray, fluorescence 635/667 (AID 1065); conditions: higher = more signal, COS7 lysate expressing mutant human TOR1A
# [3] = small molecules captured by biotinylated probe aFGF2 – biochemical, small-molecule microarray, fluorescence 635/667, stem cell growth factor project, primary screen (AID 1067); conditions: higher = more signal;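 note: measures binding of biotinylated aFGF2 protein to printed compounds on slides; z-score merges feature fluorescence and signal-to-noise across triplicate slides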
# [4] = small molecules captured by biotinylated probe aFGF10 – biochemical, small-molecule microarray, fluorescence 635/667, stem cell growth factor project, primary screen (AID 1071); conditions: higher = more signal;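 note: score merges 667 nm spot intensity and signal to noise from triplicate slides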
# [5] = biological target: Neurogenic locus notch homolog protein 2 (Homo sapiens) (UniProt Q04721); experiment: small molecules binding Notch2 protein – biochemical, small-molecule microarray, 635 nm fluorescence, stem cell growth factors, primary screen (AID 1073); conditions: higher = more signal
# Neurogenic locus notch homolog protein 2 (Homo sapiens), sequence (Q04721 whole entry, looked up, canonical isoform): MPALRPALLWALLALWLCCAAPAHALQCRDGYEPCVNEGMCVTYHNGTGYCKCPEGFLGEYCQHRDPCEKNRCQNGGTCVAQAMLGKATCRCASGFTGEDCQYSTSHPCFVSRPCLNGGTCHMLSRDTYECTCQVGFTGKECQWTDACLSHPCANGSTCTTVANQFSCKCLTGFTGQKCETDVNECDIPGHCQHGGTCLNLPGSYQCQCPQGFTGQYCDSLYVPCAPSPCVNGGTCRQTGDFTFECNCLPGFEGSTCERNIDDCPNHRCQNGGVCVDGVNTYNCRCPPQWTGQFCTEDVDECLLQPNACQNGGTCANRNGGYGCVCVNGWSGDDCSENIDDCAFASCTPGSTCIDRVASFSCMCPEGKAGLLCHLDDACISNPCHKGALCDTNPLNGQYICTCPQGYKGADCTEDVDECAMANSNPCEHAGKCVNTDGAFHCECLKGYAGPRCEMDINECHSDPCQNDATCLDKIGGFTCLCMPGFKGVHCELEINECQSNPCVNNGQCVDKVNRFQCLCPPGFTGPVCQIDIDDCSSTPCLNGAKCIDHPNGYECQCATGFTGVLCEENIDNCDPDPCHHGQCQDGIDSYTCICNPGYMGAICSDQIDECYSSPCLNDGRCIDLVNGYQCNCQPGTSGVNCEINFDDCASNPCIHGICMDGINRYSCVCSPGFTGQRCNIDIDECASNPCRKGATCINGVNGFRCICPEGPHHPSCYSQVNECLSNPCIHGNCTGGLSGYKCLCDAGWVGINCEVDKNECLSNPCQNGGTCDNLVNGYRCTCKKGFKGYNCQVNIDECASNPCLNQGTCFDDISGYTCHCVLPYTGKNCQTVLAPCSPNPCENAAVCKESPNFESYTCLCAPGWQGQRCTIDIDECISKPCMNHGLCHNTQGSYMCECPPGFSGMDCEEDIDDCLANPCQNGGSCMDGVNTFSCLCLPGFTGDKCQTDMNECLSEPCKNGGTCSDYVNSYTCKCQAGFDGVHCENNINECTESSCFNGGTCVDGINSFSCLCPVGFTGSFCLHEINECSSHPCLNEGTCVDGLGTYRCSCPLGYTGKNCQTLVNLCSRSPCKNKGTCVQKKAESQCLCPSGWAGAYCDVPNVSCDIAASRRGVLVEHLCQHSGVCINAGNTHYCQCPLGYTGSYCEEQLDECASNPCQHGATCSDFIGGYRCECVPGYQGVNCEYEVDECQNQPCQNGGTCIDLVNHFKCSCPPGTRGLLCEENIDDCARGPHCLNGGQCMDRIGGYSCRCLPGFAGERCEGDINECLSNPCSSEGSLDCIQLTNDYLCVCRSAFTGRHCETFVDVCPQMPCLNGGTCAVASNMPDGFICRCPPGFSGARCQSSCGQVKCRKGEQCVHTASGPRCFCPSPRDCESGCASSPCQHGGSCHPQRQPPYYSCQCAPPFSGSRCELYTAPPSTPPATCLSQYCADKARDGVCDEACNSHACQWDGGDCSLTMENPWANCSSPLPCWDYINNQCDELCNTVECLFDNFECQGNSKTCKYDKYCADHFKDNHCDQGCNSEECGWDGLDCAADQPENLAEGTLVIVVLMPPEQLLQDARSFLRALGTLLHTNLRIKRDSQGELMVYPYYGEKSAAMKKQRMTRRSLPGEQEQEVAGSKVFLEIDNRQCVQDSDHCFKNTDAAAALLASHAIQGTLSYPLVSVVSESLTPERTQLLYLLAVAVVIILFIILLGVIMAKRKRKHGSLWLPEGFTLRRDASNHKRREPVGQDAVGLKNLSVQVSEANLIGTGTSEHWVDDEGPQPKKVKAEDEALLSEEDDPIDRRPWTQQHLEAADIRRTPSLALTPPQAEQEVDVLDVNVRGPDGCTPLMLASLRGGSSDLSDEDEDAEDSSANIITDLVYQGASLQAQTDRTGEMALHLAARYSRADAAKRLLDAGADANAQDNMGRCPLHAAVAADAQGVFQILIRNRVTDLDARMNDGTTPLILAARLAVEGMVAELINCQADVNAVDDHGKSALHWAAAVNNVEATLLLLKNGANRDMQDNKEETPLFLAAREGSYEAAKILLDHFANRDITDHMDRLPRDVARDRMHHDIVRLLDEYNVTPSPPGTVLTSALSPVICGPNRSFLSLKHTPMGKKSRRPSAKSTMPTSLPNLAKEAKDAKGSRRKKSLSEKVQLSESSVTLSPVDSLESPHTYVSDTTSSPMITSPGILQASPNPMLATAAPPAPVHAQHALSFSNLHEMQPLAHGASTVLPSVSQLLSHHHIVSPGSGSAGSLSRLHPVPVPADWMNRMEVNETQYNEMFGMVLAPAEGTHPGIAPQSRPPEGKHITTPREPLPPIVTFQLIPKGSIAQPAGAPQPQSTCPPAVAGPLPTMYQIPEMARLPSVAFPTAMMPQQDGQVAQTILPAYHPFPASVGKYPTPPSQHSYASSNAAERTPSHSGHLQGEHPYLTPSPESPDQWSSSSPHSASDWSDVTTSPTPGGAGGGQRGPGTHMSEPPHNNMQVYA
# [6] = biological target: Pro-neuregulin-1, membrane-bound isoform (Homo sapiens) (UniProt Q02297); experiment: small molecules binding neuregulin-1 protein – biochemical, small-molecule microarray, fluorescence 635/667, psychiatric disease protein project, primary screen (AID 1075); conditions: NRG1 binding, 635 nm fluorescence, higher = more signal;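 note: score combines 667 nm spot fluorescence with signal to noise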
# Pro-neuregulin-1, membrane-bound isoform (Homo sapiens), sequence (Q02297 whole entry, looked up, the tested form may be a part, canonical isoform): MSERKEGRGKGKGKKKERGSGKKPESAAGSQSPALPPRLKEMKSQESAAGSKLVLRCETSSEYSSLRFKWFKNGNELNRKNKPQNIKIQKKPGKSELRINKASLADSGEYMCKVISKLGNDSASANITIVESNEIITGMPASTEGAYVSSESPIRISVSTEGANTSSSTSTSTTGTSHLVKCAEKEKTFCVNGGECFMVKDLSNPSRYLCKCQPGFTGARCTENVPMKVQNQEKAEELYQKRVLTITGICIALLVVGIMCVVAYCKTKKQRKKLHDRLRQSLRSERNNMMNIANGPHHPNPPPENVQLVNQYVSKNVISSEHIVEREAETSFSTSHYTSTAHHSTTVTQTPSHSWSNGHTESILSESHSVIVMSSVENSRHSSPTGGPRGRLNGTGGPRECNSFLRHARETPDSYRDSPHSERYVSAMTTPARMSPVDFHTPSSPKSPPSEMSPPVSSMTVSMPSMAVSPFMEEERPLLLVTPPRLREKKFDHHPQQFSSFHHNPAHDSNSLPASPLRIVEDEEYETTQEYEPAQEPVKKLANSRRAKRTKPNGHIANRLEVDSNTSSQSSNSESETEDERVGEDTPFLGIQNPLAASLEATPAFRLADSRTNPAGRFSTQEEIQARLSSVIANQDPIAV
# [7] = tested on: Neuregulin-1 EGF-like domain; experiment: small molecules binding NRG1 EGF domain – biochemical, small-molecule microarray, 635 nm fluorescence, primary screen (AID 1081); conditions: higher = more signal;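 note: binding of the protein to compounds printed on small-molecule microarray slides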
# [8] = FRG1 expression reporter modulators in myotubes – cell-based, C2C12 myotubes, firefly/Renilla luciferase, luminescence, FRG1 inhibition for FSHD, primary screen (AID 1084); conditions: FRG1 promoter luciferase, higher = more signal, called active from +8 up or from −8 down
# [9] = small molecules captured by biotinylated probe aFST – biochemical, small-molecule microarray, fluorescence 635/667, stem cell growth factor project, primary screen (AID 1086); conditions: higher = more signal;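 note: score merges 667 nm fluorescence with signal-to-noise of each printed compound spot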
# [10] = binders of probe aHhip on microarray, primary screen, stem cell growth factor project, biochemical, small-molecule microarray, fluorescence 635/667 (AID 1087); conditions: higher = more signal;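 note: score merges spot fluorescence at 667nm with spot signal to noise ratio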
Structure (SMILES),composite z-score [1],composite z-score [2],composite z-score [3],composite z-score [4],composite z-score [5],composite z-score [6],composite z-score [7],z-score [8],composite z-score [9],composite z-score [10]
C=CCNC(=O)[C@@H]1[C@H]2C(=O)O[C@H](c3ccccc3)[C@H](c3ccccc3)N2[C@H](c2ccccc2OCCO)[C@@]12C(=O)Nc1ccc(C#CCCO)cc12,-0.501,0.143,0.0013,0.0379,0.611,0.99,1.19,-0.452 (inactive),0.954,0.154
C=CCC(OC(C)=O)[C@@H]1[C@@H](N(Cc2ccc(-c3cccc(C(F)(F)F)c3)o2)C(=O)c2ccc(-c3ccccc3)cc2)c2cc(OCCCO)ccc2N1C(=O)Cc1ccc2ccccc2c1 (stereo not given in full),-0.414,-0.732,-0.0454,-0.342,-0.753,-0.337,-0.0291,-0.0069 (inactive),1.09,0.0156
CC(C)N1C(=O)c2ccccc2[C@@H](C(=O)NCCN2CCOCC2)[C@@H]1c1ccc(CO)cc1,0.197,-0.831,-0.22,-1.54,-1.61,1.12,1.28,-0.571 (inactive),-0.727,-0.284
CN(C)CCCCCCNC(=O)[C@@H]1C[C@@H]2C(=O)N3CCC[C@H]3C(=O)N2[C@@H]1c1cccc(OCCO)c1,0.117,2.09,0.1,1.11,0.623,0.755,1.48,3.21 (inactive),0.518,-0.0296
CN1C(=O)C2C=CC(C(O)c3cccn3C)N(Nc3ccc([N+](=O)[O-])cc3[N+](=O)[O-])C2C1=O (stereo not given),0.108,-0.0125,0.157,0.162,1.05,0.392,0.828,0.351 (inactive),0.477,-0.0631
COc1cc2c(cc1O)C(c1ccc(CN3CCCC3)cc1)N(Cc1cc3c(cc1Br)OCO3)CC2 (stereo not given),-0.373,-0.311,-0.0351,0.183,0.963,0.729,0.784,0.0296 (inactive),0.296,-0.201
Cc1ccc(S[C@]2(C(=O)NCC(F)(F)F)CC(=O)N(Cc3cc(C(F)(F)F)cc(C(F)(F)F)c3)[C@@H]2c2ccc(CO)cc2)cc1,-0.26,-1.74,-0.133,-0.232,-0.995,1.09,-0.353,0.0697 (inactive),-0.234,-0.0994
C=CCC(OC(C)=O)[C@@H]1[C@@H](N(Cc2cccc3ccccc23)C(=O)Cc2ccc(OC)cc2)c2cc(OCCCO)ccc2N1C(=O)c1ccc(-c2ccccc2)cc1 (stereo not given in full),0.112,0.0969,-0.112,-0.153,-0.0051,0.497,-0.359,-1.39 (inactive),0.428,-0.201
NCCCCCNC(=O)[C@H]1C[C@H]2C(=O)N3CCC[C@H]3C(=O)N2[C@H]1c1cccc(OCCO)c1,1.46,0.161,-0.0448,0.179,-0.0052,1.52,1.43,1.91 (inactive),0.534,0.0873
O=C1C[C@]2(c3ccc([N+](=O)[O-])cc3)C(=O)N(C3CC3)c3cc(CO)ccc3[C@H]2N1CC12CC3CC(CC(C3)C1)C2,-0.224,-0.622,-0.0825,-0.0253,-0.562,-0.0609,-0.5,-0.0608 (inactive),0.0196,-0.258
[N-]=[N+]=Nc1ccccc1C[C@]1(C(=O)N2CCOCC2)COC(c2ccc(OCCCO)cc2)=N1,-0.0495,0.713,-0.0442,0.261,1.35,1.38,1.19,1.71 (inactive),1.28,-0.0617
COc1ccc([Si](C)(C)[C@@H]2[C@@H](CCO)O[C@]3(C(=O)N(Cc4ccccc4)c4ccc(N5C(=O)c6cccc7cccc5c67)cc43)[C@H]2C)cc1,0.107,-0.908,-0.0729,-0.086,-0.0923,0.367,0.609,0.0135 (inactive),-0.175,-0.271
CC(C)C(CO)N1C(=O)[C@@H]2C3C(=O)OCCC/C=C\[C@H]3OC23C=CCN(Cn2nnc4ccccc42)C(=O)[C@@H]13 (stereo not given in full),0.314,-0.665,-0.148,-0.323,-0.72,1.88,0.476,0.0182 (inactive),0.013,-0.306

# — PubChem BioAssay
